The record followed here is PubChem BioAssay.

Values without a mark were called inactive. Activity calls are given as the source filed them.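 How the source made its calls, unless noted: active means mean inhibition above 46.5%, the solvent-only control mean plus 3 SD; inactive means the rest.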

The test system of assay [1] is transactivating tegument protein VP16 (Human herpesvirus 1). Description: VP16 transactivation reporter inhibitors, counter-screen for SRC2 inhibitor project, cell-based, luminescence, single concentration (AID 652007; in the data active means inhibition above about 36%). The following applies: cell-based VP16 transactivation luciferase reporter, at 8.9 µM, stronger effect = higher value. (Counterscreens check selectivity or assay interference.)

The target in assay [2] is Nuclear receptor coactivator 2 (Homo sapiens) (UniProt Q15596). Description: SRC2 coactivator transcriptional activity inhibitors, confirmation, cell-based, luminescence, HEK293, triplicate (AID 652008).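 Further: 0% = DMSO-treated cells and 100% = Gossypol at 36 µM.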 The following applies: HEK293 GAL4-SRC2 luciferase reporter, at 8.9 µM, stronger effect = higher value. (In general: In a reporter assay the amount or activity of a reporter protein is the signal.)
Chain of Nuclear receptor coactivator 2 (Homo sapiens) (Q15596 whole entry, looked up, the tested form may be a part): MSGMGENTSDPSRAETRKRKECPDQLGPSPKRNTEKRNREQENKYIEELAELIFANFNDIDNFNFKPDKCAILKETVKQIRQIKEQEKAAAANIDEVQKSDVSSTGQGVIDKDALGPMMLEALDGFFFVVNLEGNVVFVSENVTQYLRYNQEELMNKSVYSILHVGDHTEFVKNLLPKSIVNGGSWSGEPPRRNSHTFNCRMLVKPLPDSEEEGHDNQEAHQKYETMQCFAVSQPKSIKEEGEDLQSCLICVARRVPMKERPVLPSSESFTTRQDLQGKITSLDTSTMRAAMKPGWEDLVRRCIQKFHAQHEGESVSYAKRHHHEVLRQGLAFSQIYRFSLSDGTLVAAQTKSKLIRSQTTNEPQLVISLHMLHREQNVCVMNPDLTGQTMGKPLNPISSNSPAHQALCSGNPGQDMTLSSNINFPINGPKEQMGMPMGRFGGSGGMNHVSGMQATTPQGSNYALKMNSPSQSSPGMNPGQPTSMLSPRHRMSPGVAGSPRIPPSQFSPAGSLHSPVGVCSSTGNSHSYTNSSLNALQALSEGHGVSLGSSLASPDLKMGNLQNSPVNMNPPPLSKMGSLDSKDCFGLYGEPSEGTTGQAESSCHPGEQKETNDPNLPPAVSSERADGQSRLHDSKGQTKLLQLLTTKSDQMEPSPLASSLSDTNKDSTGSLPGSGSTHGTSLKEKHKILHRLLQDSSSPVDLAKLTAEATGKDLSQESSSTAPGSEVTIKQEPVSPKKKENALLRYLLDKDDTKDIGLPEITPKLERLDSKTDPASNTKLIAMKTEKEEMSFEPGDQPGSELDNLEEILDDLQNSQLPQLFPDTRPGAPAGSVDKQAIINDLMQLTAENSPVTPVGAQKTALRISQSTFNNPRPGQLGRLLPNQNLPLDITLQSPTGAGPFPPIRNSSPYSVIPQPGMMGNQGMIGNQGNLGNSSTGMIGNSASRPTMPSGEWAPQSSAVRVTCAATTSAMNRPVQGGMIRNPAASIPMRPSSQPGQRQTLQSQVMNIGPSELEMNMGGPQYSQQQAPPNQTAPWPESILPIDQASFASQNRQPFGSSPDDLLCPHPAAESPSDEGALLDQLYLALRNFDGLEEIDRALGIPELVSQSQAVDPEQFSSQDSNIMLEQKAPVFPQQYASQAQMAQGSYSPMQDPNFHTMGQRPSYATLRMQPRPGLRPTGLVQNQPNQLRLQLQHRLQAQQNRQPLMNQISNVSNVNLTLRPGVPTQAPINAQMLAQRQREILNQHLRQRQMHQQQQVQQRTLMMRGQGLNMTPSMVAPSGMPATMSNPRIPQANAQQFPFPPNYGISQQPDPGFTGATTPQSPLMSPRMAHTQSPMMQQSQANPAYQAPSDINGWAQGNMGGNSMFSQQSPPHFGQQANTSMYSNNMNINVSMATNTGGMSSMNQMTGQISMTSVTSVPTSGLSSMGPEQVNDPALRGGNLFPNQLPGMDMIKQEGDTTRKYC

`Cn1cnnc1SCC(=O)NC1CCCC1`: the inhibition is -4.24% in assay [1] and -19.9% in assay [2].
In the case of `CCn1nc(NS(=O)(=O)c2ccc([N+](=O)[O-])cc2)c2cc3ccc(C)cc3nc21`, the values for the inhibition in assay [1] and in assay [2] were 10.1% and -26.1%, respectively.
In the same order, the values of `Cc1ccccc1N(Cc1cc(=O)[nH]c2ccccc12)C(=O)CCl` are 44.6% (active) and 76.7% (active).
In the same order, the values of `O=C(O)COc1ccccc1/C=N/NC(=O)Cc1csc(Nc2cccc(C(F)(F)F)c2)n1` are -15.7% and -14.6%.
For `Cc1nc(NCc2ccco2)c2c(C)c(C)sc2n1`, in that order: 12% and 38%.
As for `CCOc1ccc(NC(=S)NC(=O)/C=C/c2ccc(OC)cc2)c([N+](=O)[O-])c1`, the inhibition was -22.3% in assay [1] and -19.4% in assay [2].
For `CN(C)CCCN(C(=O)CCOc1ccccc1)c1nc2c(F)cccc2s1`, in that order: -2.69% and 20.6%.
For `CCOc1ccc2oc(C(=O)NCc3ccccc3CN3CCCC3)c(C)c2c1`, in that order: -10.5% and -12.9%.
As for `COc1ccc2nc(-c3ccc(N)cc3)[nH]c2c1`, the inhibition in assay [1] was -62.2%; in assay [2] it was 49.5% (active).
For `Cc1ccc(S(=O)(=O)Nc2ccccc2C(=O)N2CCCC2)cc1`, in that order: -24.9% and 0.98%.
For `CCCCC(NC(=O)CCc1c(C)c2cc3c4c(oc3c(C)c2oc1=O)CCCC4)C(=O)O` (centres undefined), in that order: 31.6% and 29.4%.
Take `NC(=O)c1ccsc1NC(=O)COC(=O)c1ccc([N+](=O)[O-])o1`: the inhibition in assay [1] is -4.1%; in assay [2], -22.5%.

Broadly, the inhibition is the change of the read-out against control, counted positive when it falls.
